High-throughput results (PubChem BioAssay)
NS1 function inh = blocks influenza NS1 protein function | actives 0.4% (n = 270,000) | Potency, µM (titrated, usually from 46.1 µM), without a hit: at the highest dose activity, positive = more growth; calls by dose curve; also: actives are rising curves; nearly all actives have a fitted effect of over 50% in size
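Recovery from NS1-induced slow growth read by OD600 in budding yeast switched to galactose assay medium (pH 6.0, -URA) at 1:100 dilution. Compound 23 nl per well; the matching strain lacking NS1 serves as control.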
RE007 growth inh = less growth of the S. pombe RE007 Vpr strain. S. pombe RE007 Vpr strain, BacTiter-Glo ATP luminescence, 24 h. Potency, µM (highest dose often 92.2 µM), for inactives: top-dose activity change, negative = less growth, hits mostly inhibitors. actives 0.21% (n = 360,000). AID 651644; active = well fitted falling curve with a large enough effect; inconclusive = small, poorly fitted or top-dose-only effect; inactive = no such curve, though single readings can be large or run the other way; also: % is scaled to controls: 0 for no effect and ±100 for the full control effect; nearly all actives have a fitted effect of over 50% in size
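Fission yeast RE007 carrying one integrated HIV-1 vpr copy, seeded at OD 0.01 in PMG+AL medium with 23 nL pinned compound. Grown 24 h at 30 degrees; viability read by BacTiter-Glo luminescence after 5 min.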
SARS PLpro yeast = SARS-CoV PLP inhibition in yeast | S. cerevisiae expressing SARS-CoV PLpro, growth rescue | Potency, µM (series often up to 32.9 µM), inactives show top-dose activity, positive = growth rescue, actives largely listed as activators | actives 0.19% (n = 330,000); calls by dose curve; also: 0% is about no effect; nearly all actives have a fitted effect of over 55% in size
Sm TGR inh = blocks Schistosoma mansoni thioredoxin glutathione reductase; Q962Y6; purified TGR, DTNB reduction, TNB absorbance 405 nm; Potency, µM (highest dose often 114 µM), for inactives: top-dose activity change, negative = inhibition, hits mostly inhibitors; actives 3% (n = 360,000); AID 485364; also: % is scaled to controls: 0 for no effect and ±100 for the full control effect; nearly all actives have a fitted effect of over 60% in size
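First, TGR (20 nM dispensed) and NADPH were mixed with compound. Second, a 15 min room-temperature incubation followed. Third, further NADPH and then DTNB were added to start the reaction. Finally, TNB absorbance was monitored kinetically.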
TbPYK inhibitor = blocks Trypanosoma brucei pyruvate kinase; Q57TT1; TbPYK enzyme, Kinase-Glo Plus ATP luminescence, 45 min; Potency, µM (highest dose often 76.8 µM), inactives show at the top dose activity, negative = inhibition, actives largely listed as inhibitors; actives 0.12% (n = 410,000); AID 624173; also: % is scaled to controls: 0 for no effect and ±100 for the full control effect; nearly all actives have a fitted effect of over 50% in size
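Luminescence from Kinase-Glo Plus, added after a 45-minute room-temperature reaction, served as the end-point read-out. The enzyme and substrate were preincubated with compound before ADP (130 uM final) initiated turnover. Concentration-effect curves came from normalized qHTS data.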
LmPK inhibitor = LmPK (Leishmania mexicana) enzyme inhibition. Q27686. purified LmPK, Kinase-Glo ATP luminescence, 1 h. Potency, µM (titrated, usually from 57.5 µM), inactives show top-dose activity change, negative = inhibition, actives largely listed as inhibitors. actives 0.37% (n = 290,000). AID 1721; also: % is scaled to controls: 0 for no effect and ±100 for the full control effect
Target sequence (Q27686 whole entry, looked up): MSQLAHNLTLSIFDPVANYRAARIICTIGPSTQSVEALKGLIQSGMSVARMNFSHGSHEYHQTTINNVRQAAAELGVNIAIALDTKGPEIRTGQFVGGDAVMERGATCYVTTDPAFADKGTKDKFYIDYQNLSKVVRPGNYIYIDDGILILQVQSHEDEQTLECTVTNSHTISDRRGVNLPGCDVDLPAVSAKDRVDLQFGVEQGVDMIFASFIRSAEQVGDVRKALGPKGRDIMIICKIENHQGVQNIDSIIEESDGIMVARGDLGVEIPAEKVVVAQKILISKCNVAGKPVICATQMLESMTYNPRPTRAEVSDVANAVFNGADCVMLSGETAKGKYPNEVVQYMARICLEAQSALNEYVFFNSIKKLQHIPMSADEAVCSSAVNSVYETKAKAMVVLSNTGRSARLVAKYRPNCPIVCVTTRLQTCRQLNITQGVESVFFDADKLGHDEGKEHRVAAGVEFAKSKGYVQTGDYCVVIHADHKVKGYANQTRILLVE
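Screened at intermediate enzyme activity to detect both inhibitors and activators: LmPK at 0.1 nM, with a 0.5 nM enzyme column as activation reference. PEP 0.5 mM, ADP 0.1 mM; ATP detected by luminescence after 1 h.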
* = called active by the depositor; ? = inconclusive; nt = no result given; [ ] = dose if it differs, or a comment. Only some compounds are listed: those with a hit (about 3.3% of all), similar ones and a draw of the others. Unless noted, calls follow the shape of the dose curve; as a rule, active = well fitted curve in the direction sought with a large enough effect; inconclusive = small, poorly fitted or top-dose-only effect, or another doubt; inactive = no such curve, though single readings can be large; an effect the other way counts as inactive or inconclusive. Potency is read from the fitted curve at half-maximal effect.

SMILES	NS1 function inh	RE007 growth inh	SARS PLpro yeast	Sm TGR inh	TbPYK inhibitor	LmPK inhibitor
CC(=O)NS(=O)(=O)c1ccc(NC(=O)/C=C/c2ccc(C)o2)cc1	5%	9%	0%	nt	?	4%
CCCCCCCCCCCCCCCCCCCCCC(=O)Nc1ccn([C@@H]2O[C@H](CO)[C@@H](O)[C@@H]2O)c(=O)n1	nt	nt	nt	nt	-6%	nt
CCCCCCN(C(=O)CCCCCN1C(=O)NC(c2ccccc2)C(C(=O)OCc2ccccc2)=C1C)C(C(=O)NCCCC)c1ccc(OCC(=O)OC)c(C(=O)OC)c1 (stereo unspecified)	16%	nt	1%	0%	nt	2%
COc1cccc(C(=O)NC(=S)Nc2ccc3oc(=O)ccc3c2)c1	-2%	?	20%	-30%	-7%	6%
CSc1nc2c(c(=O)[nH]c(=O)n2C)n1CCCc1ccccc1	1%	7%	2%	-17%	-4%	-6%
O=C(NC1CC1)c1cc(-c2ccco2)nc2ccccc12	1%	10%	2%	10µM*	-17%	7%
O=C(O)c1ccccc1Nc1ccc([N+](=O)[O-])c2nonc12	6%	-19%	-2%	35µM*	6%	-18%
NC(N)=NS(=O)(=O)c1ccc(NC(=S)NC(=O)c2ccc3c(c2)OCO3)cc1	nt	-5%	2%	?	-1%	-12%
COc1ccc(C(=O)c2cccc(C(=O)c3ccc(OC)c(C)c3)c2)cc1C	1%	-5%	-3%	-14%	6%	1%
COC(=O)/C=C/c1ccccc1S(=O)(=O)N(Cc1ccccc1)Cc1ccco1	3%	10%	-1%	18µM*	-15%	-27%
CCOC(=O)c1ccc(CN(Cc2ccc(F)cc2)S(=O)(=O)c2cc(C(=O)Nc3cccc(C(F)(F)F)c3)ccc2F)cc1	nt	nt	nt	2%	4%	nt
CS(=O)(=O)N(CC(=O)NN=C1CCCCCC1)c1ccc(Oc2ccccc2)cc1	nt	18%	-2%	-1%	1%	3%
COc1cc(CN2CCNC(=O)C2CC(=O)N2CCCN(C(C)=O)CC2)cc(OC)c1 (stereo unspecified)	19%	1%	-4%	32µM*	2%	1%
CCC(C(=O)C(C)C(O)C(C)CCc1ccc(C)c(O)c1C(=O)O)C1OC(CC)(C2CC[C@@](O)(CC)C(C)O2)CC1C (stereo partly specified)	nt	nt	nt	nt	3%	nt
CC1=C(C(=O)N2CCOCC2)C(c2ccsc2)C2=C(CCCC2=O)N1 (stereo unspecified)	-2%	3%	2%	45µM*	-8%	-8%
Cc1c(Cl)cn2c(=O)cc(CN3CCN(c4ccc(F)cc4)CC3)nc2c1Cl	3%	nt	0%	50µM*	nt	11%
COc1ccc(C(C)=O)cc1CSc1nnc(Nc2ccc(C)cc2)s1	-7%	-8%	-4%	-7%	1%	0%
O=C(Nc1cccc2nsnc12)c1ccc(-c2cccc(Cl)c2)o1	20%	?	-1%	6.3µM*	-5%	1%
O=C(c1cnc(N2CCCCC2)c2ccccc12)N1CCN(c2cccc(Cl)c2)CC1	nt	nt	nt	-3%	-2%	nt
COc1ccc(OC)c(C(c2nnnn2CC2CCCO2)N2CCN(C)CC2)c1 (stereo unspecified)	-7%	0%	3%	22%	-5%	5%
COC(=O)c1ccc(CCc2cc(O)ccc2O)cc1	11%	11µM*	nt	nt	?	nt
O=C(CSc1nc2ccccc2n1Cc1c(F)cccc1Cl)N1CCN(c2ccc(F)cc2)CC1	nt	nt	nt	?	1%	nt
O=C(/C=C/c1ccco1)N(Cc1cccc(Cl)c1)C1CCS(=O)(=O)C1 (stereo unspecified)	2%	7%	0%	2.8µM*	-13%	-2%
Cc1nc2nc(NCc3ccc(Br)cc3)[nH]n2c(=O)c1Cc1ccccc1	nt	nt	nt	3%	-2%	nt
CCn1c(SCC(=O)c2ccc(Cl)cc2)nnc1-c1ccoc1C	-31%	-16%	?	25µM*	-21%	0%
SMILES	NS1 function inh	RE007 growth inh	SARS PLpro yeast	Sm TGR inh	TbPYK inhibitor	LmPK inhibitor
Cc1ccc(S(=O)(=O)N2CCN(C(=O)CC(C)n3cncn3)CC2)cc1 (stereo unspecified)	27%	3%	0%	8%	-2%	0%
Cc1ccc(NC(=O)CC2OC(=O)c3ccccc32)cc1S(=O)(=O)N1CCCCCC1 (stereo unspecified)	nt	3%	-2%	25µM*	-9%	nt
COC(=O)c1ccc(N2C(=O)CC(N(C)CCc3ccc(OC)c(OC)c3)C2=O)cc1 (stereo unspecified)	-251%	7.9µM*	-29%	22µM*	-16%	0%
CCS(=O)(=O)CCSc1nc2ccccc2s1	0%	-19%	0%	0%	-14%	-1%
COc1ccc(C(c2c(O)nc(SC)n(C)c2=O)c2c(O)nc(SC)n(C)c2=O)cc1O	20%	-10%	10%	13µM*	-13%	1%
Cc1ccc(Cl)cc1Nc1nn2c(=O)c3ccc(C(=O)NCc4ccc(F)cc4)cc3nc2s1	nt	nt	nt	41%	1%	nt
CCCCOc1ccccc1C(=O)N(Cc1sccc1C)C1CCS(=O)(=O)C1 (stereo unspecified)	nt	nt	nt	8%	0%	nt
CCOc1ccc(C(c2c(NC(=O)c3ccccc3)sc(C)c2C)N2CCN(C)CC2)cc1 (stereo unspecified)	25%	43%	-5%	-1%	-3%	-2%
CCN(CCCNC(=O)CSc1cc(=O)n(CC)c2ccccc12)c1cccc(C)c1	nt	nt	nt	-14%	0%	nt
CCOC(=O)c1c(C)oc2c1c1c(c3ccccc32)OCN(Cc2cccnc2)C1	-19%	-3%	-21%	0.35µM*	-3%	0%
O=C(O)c1ccc(NS(=O)(=O)c2ccc3c(c2)C2C=CCC2C(c2ccccc2F)N3)cc1 (stereo unspecified)	10%	23%	-1%	28µM*	?	4%
N#CC(C#N)=C1C=CC=CN1/C(=C\c1ccco1)C(=O)c1ccccc1	0%	2%	-16%	2.8µM*	-13%	8%
Cc1ccsc1/C=C1\C(=O)NC(=S)N(C)C1=O	2%	-1%	1%	25µM*	?	1%
CCNC(=O)/C(=C/c1ccco1)NC(=O)/C=C/c1ccccc1	13%	-2%	5%	40µM*	-20%	5%
Cn1nc([N+](=O)[O-])nc1Sc1ccc(Cl)cc1	4%	-17%	19%	?	-2%	-4%
CCN(CC(=O)NC(C)(C)C)C(=O)CCl	4%	9%	7%	50µM*	1%	-2%
C[C@H]1CC2[C@@H]3CCC4=CC(=O)C=C[C@]4(C)[C@@]3(F)[C@@H](O)C[C@]2(C)[C@@]1(O)C(=O)CO (stereo partly specified)	-4%	nt	nt	nt	nt	nt
C/C(=N\NC(=O)Cc1cccn1C)c1ccco1	4%	1%	3%	40µM*	1%	9%
COc1ccc(C(C)=O)cc1CSc1nnc(C)s1	-82%	1%	2%	45µM*	1%	-4%
O=[N+]([O-])c1ccc(Cl)c([N+](=O)[O-])c1	nt	?	nt	2.2µM*	1%	nt
